Assay [1] can be described thus: small molecules captured by biotinylated probe aFSTL3 – biochemical, small-molecule microarray, fluorescence 635/667, stem cell growth factor project, primary screen (AID 1064).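 Note: measures binding of the biotinylated anti-FSTL3 antibody to printed compounds.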 The settings on record: higher = more signal.
Assay [2] can be described thus: binders from COS7 lysate, DM2A8 probe, primary screen, torsin A project, cell lysate, small-molecule microarray, fluorescence 635/667 (AID 1065). Particulars: higher = more signal, COS7 lysate expressing mutant human TOR1A.
Assay [3] can be described thus: small molecules captured by biotinylated probe aFGF2 – biochemical, small-molecule microarray, fluorescence 635/667, stem cell growth factor project, primary screen (AID 1067).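 Note: measures binding of biotinylated aFGF2 protein to printed compounds on slides; z-score merges feature fluorescence and signal-to-noise across triplicate slides.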 The settings on record: higher = more signal.
Assay [4] in a line: small molecules captured by biotinylated probe aFGF10 – biochemical, small-molecule microarray, fluorescence 635/667, stem cell growth factor project, primary screen (AID 1071).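 Note: score merges 667 nm spot intensity and signal to noise from triplicate slides.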 Particulars: higher = more signal.
Assay [5] addresses Neurogenic locus notch homolog protein 2 (Homo sapiens) (UniProt Q04721). The assay is described as follows: small molecules binding Notch2 protein – biochemical, small-molecule microarray, 635 nm fluorescence, stem cell growth factors, primary screen (AID 1073). Particulars: higher = more signal.
Assay [6] deals with Pro-neuregulin-1, membrane-bound isoform (Homo sapiens) (UniProt Q02297). Kind of assay: small molecules binding neuregulin-1 protein – biochemical, small-molecule microarray, fluorescence 635/667, psychiatric disease protein project, primary screen (AID 1075).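 Note: score combines 667 nm spot fluorescence with signal to noise.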 The settings on record: NRG1 binding, 635 nm fluorescence, higher = more signal.
Chain of Pro-neuregulin-1, membrane-bound isoform (Homo sapiens) (Q02297 whole entry, looked up, the tested form may be a part, canonical isoform): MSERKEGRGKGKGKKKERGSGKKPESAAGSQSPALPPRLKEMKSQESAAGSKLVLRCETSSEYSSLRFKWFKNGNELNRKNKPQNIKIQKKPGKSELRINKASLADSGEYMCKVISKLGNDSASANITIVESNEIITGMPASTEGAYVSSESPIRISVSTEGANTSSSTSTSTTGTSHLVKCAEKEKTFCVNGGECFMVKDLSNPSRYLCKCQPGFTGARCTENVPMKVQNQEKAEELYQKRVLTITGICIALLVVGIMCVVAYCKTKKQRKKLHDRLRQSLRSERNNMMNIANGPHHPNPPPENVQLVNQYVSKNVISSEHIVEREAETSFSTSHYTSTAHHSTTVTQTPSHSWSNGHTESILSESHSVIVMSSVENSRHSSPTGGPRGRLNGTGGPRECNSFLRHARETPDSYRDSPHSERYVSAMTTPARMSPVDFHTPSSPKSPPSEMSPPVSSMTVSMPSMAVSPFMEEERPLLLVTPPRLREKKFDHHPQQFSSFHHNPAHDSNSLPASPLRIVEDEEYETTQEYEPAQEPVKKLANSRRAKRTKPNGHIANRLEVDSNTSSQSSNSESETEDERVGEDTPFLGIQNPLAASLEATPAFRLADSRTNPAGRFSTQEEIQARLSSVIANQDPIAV
Assay [7] deals with Neuregulin-1 EGF-like domain. Kind of assay: small molecules binding NRG1 EGF domain – biochemical, small-molecule microarray, 635 nm fluorescence, primary screen (AID 1081).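 Note: binding of the protein to compounds printed on small-molecule microarray slides.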 Particulars: higher = more signal.
The nature of assay [8]: FRG1 expression reporter modulators in myotubes – cell-based, C2C12 myotubes, firefly/Renilla luciferase, luminescence, FRG1 inhibition for FSHD, primary screen (AID 1084). Particulars: FRG1 promoter luciferase, higher = more signal, called active from +8 up or from −8 down.
The nature of assay [9]: small molecules captured by biotinylated probe aFST – biochemical, small-molecule microarray, fluorescence 635/667, stem cell growth factor project, primary screen (AID 1086).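 Note: score merges 667 nm fluorescence with signal-to-noise of each printed compound spot.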 The settings on record: higher = more signal.
Assay [10] is described as follows: binders of probe aHhip on microarray, primary screen, stem cell growth factor project, biochemical, small-molecule microarray, fluorescence 635/667 (AID 1087).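 Note: score merges spot fluorescence at 667nm with spot signal to noise ratio.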 The settings on record: higher = more signal.
The subject of assay [11] is PRMT1 (protein arginine N-methyltransferase 1). Kind of assay: small molecules binding arginine methyltransferase PRMT1 – biochemical, small-molecule microarray, 635 nm fluorescence, primary screen (AID 1088).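 Note: binding of Prmt1 protein to compounds spotted on small-molecule microarray slides.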 The settings on record: higher = more signal.
The nature of assay [12]: growth effects on S. cerevisiae YJM789 – YJM789 clinical isolate, OD600, 24 h, basal, primary screen (AID 1089).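 Note: growth of clinical yeast isolate S. cerevisiae YJM 789 seeded 1000 cells per well; test concentration not given here.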 The settings on record: higher = more signal, called active from +8 up or from −8 down.
Assay [13] can be described thus: S. pombe growth modifiers, basal conditions – strain 972, OD600, 24 h, no modulator, primary screen (AID 1090).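 Note: basal condition with compound alone and no growth modifier present; test concentration not given here.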 Particulars: S. pombe 972 growth, higher = more signal, called active from +8 up or from −8 down.
The nature of assay [14]: budding yeast growth modifiers under rapamycin – strain BY4716, OD600, 96 h, primary screen (AID 1091). Note: test concentration not given here. The settings on record: S. cerevisiae BY4716 + rapamycin, higher = more signal, called active from +8 up or from −8 down.
Assay [15] concerns the target Torsin-1A-interacting protein 2 (Homo sapiens) (UniProt Q8NFQ8). The assay is described as follows: small molecules binding lysate-expressed LULL1 – cell lysate, human LULL1 lysate, 635/667 nm fluorescence, primary screen (AID 1092).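 Note: probe is lysate of COS7 cells overexpressing human LULL1; score merges per-feature 667 nm fluorescence with signal-to-noise.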 Particulars: small-molecule microarray, hLULL1 lysate binding, 635 nm fluorescence; higher = more signal.
The nature of assay [16]: optical density change of DRC41 E. coli – strain DRC41, OD650, 24 h, E. coli filamentation project, primary screen (AID 1093).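 Note: MC1000 strain lacking acrAB efflux and sulA so SOS filamentation is blocked; test concentration not given here.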 The settings on record: E. coli DRC41 growth, higher = more signal, called active from +8 up or from −8 down.
Assay [17] in a line: probe aLefty2 binding to arrayed compounds – biochemical, biotinylated probe, 635/667 nm fluorescence, primary screen (AID 1094).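 Note: score merges spot fluorescence near 667 nm with spot signal-to-noise ratio.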 The settings on record: small-molecule microarray, higher = more signal.
Assay [18] concerns Noggin (protein binding on small-molecule microarray). Kind of assay: small molecules binding Noggin protein – biochemical, 635/667 nm fluorescence, primary screen (AID 1095).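 Note: score merges 667 nm feature fluorescence with signal to noise over triplicate slides.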 The settings on record: 635 nm fluorescence, higher = more signal.
The target of assay [19] is Neurogenic locus notch homolog protein 3 (Homo sapiens) (UniProt Q9UM47). The assay is described as follows: small molecules binding NOTCH3 protein – biochemical, 635/667 nm fluorescence, primary screen (AID 1096). Particulars: small-molecule microarray, 635 nm fluorescence, higher = more signal.
Chain of Neurogenic locus notch homolog protein 3 (Homo sapiens) (Q9UM47 whole entry, looked up): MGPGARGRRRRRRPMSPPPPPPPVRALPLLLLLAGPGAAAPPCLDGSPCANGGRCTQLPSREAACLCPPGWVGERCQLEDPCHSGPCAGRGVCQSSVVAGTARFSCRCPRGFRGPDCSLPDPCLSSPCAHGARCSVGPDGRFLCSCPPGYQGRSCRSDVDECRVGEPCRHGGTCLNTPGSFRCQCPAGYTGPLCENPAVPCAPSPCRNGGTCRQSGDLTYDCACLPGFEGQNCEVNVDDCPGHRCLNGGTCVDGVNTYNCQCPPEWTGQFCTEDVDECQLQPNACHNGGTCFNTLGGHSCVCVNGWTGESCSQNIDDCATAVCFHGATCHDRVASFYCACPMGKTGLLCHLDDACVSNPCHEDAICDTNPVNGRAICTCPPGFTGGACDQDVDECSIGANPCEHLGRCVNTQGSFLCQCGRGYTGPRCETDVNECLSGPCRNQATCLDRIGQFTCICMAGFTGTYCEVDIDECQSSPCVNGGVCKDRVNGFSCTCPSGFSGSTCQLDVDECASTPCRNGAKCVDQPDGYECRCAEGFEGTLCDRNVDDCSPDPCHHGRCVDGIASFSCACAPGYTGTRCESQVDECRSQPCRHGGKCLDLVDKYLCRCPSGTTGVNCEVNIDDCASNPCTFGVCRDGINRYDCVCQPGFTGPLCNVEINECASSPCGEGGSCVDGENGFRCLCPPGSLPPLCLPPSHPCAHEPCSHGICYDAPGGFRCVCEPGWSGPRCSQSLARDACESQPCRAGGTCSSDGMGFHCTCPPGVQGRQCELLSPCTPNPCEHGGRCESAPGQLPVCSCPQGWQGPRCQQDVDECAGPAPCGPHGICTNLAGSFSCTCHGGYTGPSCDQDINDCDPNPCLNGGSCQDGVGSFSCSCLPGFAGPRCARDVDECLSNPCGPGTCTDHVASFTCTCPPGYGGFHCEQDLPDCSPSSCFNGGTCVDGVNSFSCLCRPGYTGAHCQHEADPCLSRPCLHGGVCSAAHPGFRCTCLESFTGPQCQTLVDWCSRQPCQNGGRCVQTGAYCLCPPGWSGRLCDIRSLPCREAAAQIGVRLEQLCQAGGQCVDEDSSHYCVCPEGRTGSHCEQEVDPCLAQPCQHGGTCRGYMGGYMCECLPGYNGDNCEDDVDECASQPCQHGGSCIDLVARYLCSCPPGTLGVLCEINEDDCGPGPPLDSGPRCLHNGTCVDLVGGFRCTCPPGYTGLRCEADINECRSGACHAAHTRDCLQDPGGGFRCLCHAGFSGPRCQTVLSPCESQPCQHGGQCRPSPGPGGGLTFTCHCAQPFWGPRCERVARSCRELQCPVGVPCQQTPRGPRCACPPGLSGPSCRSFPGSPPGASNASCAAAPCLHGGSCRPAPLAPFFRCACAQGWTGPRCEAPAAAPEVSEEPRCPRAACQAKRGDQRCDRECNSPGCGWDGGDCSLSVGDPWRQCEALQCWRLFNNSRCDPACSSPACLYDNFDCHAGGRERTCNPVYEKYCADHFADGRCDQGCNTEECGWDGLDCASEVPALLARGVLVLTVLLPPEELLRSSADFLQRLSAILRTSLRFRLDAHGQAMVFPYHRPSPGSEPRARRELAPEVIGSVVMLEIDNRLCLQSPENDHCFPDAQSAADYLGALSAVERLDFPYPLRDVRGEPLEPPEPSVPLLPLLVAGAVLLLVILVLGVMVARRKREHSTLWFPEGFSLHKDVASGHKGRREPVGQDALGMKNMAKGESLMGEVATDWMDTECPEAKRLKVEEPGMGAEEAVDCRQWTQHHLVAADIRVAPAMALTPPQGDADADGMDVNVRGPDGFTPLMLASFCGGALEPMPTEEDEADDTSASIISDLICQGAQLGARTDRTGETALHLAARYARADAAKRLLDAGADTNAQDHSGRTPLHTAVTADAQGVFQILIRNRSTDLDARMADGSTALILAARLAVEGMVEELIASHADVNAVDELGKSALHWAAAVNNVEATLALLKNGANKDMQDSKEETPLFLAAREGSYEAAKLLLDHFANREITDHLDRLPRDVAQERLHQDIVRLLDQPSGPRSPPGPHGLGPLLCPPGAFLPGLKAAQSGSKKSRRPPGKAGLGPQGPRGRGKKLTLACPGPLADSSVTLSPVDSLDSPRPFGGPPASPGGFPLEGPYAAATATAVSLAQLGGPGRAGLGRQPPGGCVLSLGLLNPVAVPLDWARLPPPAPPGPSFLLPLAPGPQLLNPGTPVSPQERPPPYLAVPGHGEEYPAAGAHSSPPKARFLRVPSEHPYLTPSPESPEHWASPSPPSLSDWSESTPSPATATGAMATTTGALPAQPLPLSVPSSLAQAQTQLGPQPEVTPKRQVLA
Assay [20] can be described thus: probe aEGFR binding to arrayed compounds – biochemical, biotinylated probe, 635/667 nm fluorescence, primary screen (AID 1097).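 Note: probe is a biotinylated anti-EGFR antibody binding compounds printed on slides; score combines fluorescence near 667 nm and signal to noise of each spot.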 Particulars: small-molecule microarray, higher = more signal.

Activity calls are given as the source filed them.

Chain of Torsin-1A-interacting protein 2 (Homo sapiens) (Q8NFQ8 whole entry, looked up): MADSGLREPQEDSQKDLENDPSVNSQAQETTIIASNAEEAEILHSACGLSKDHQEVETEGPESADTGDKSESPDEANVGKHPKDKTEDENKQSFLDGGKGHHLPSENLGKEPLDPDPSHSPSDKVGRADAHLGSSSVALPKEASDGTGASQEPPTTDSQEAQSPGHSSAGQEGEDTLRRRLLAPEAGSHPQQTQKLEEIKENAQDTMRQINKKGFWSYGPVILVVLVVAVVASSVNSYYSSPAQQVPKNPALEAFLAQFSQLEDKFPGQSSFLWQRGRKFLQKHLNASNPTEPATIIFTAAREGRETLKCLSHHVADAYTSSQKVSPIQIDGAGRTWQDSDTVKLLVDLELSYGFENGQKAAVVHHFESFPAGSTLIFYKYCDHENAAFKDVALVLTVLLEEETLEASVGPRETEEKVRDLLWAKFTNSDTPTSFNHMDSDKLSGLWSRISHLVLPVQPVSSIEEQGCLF

Turning to `CC(CCN1CCc2nc(-c3ccccc3)c(-c3ccccc3)cc2C1)=NOC[C@@H](O)COCc1ccco1`, the composite z-score in assay [1] is -0.278; in assay [2], 0.424; in [3] it was -0.0598; in [4], 0.111; in assay [5], 0.303; in [6] it was 0.268. The composite z-score in assay [7] was 0.792; in [9], -0.0187; in assay [10], -0.261; in assay [11], 0.651; in [15], 0.0955; in assay [17], -0.176. Further, the composite z-score in assay [18] was 0.806; in [19] it was 0.481; in assay [20] it was -0.083. Further, the z-score in assay [8] was 0.515 (inactive); in assay [12], -0.544 (inactive); in [13], -1.45 (inactive); in assay [14], -3.75 (inactive); in assay [16] it was 0.845 (inactive).

In the case of `COC(=O)[C@@H]1CC[C@H](C)[C@@H](c2ccc(C)cc2)N1C(=O)c1ccc(C=NO[C@H](C)c2cn([C@@H]3COC[C@H]3O)nn2)cc1`, the composite z-score in assay [1] is -0.591; in assay [2] it was -0.314; in assay [3] it was -0.0459; in assay [4], 0.515; in assay [5], 1.14; in assay [6] it was 0.122. The composite z-score in assay [7] was 0.972; in assay [9] it was 0.165; in [10] it was -0.124; in assay [11], 1.12; in [15] it was 2.06; in [17], -0.138. Moreover, the composite z-score in assay [18] came out at 0.258; in assay [19], 1.09; in [20], 0.212. For the same compound, the z-score in [8] was 0.191 (inactive); in assay [12], 0.524 (inactive); in [13] it was -0.0358 (inactive); in assay [14] it was 0.726 (inactive); in [16], 1.67 (inactive).

For `CCOC(=O)[C@H](CC(C)C)NC(=O)CCC1CC(OC(=O)NCc2ccc3c(c2)OCO3)CC2(CCCC(COC(=O)NCC3CCCCC3)O2)O1` (stereo not given in full), the composite z-score in assay [1] is -0.203; in assay [2] it was 1.06; in assay [3], -0.11; in assay [4] it was 0.443; in assay [5], 0.6; in assay [6], 0.292. Moreover, the composite z-score in [7] is 1.02; in assay [9] it was 0.293; in assay [10] it was -0.255; in assay [11], 1.24; in assay [15], 1.49; in assay [17], -0.323. Moreover, the composite z-score in [18] is 0.553; in assay [19], 1.09; in [20], -0.109. Besides, the z-score is 0.807 (inactive) in [8]; 0.192 (inactive) in assay [12]; -0.0848 (inactive) in [13]; -0.113 (inactive) in assay [14]; 0.409 (inactive) in assay [16].

In the case of `Cc1ccc(S(=O)(=O)N[C@H]2COC(=O)CC=C[C@@H](C)COC(=O)CC=C[C@@H]2C)cc1`, the composite z-score in assay [1] is -0.537; in [2], 0.604; in [3], -0.135; in assay [4] it was 0.0963; in assay [5], -0.094; in assay [6], -0.326. The composite z-score is -0.0175 in assay [7]; -0.135 in assay [9]; -0.466 in assay [10]; 0.683 in [11]; -0.953 in assay [15]; 0.296 in assay [17]. Also, the figures for the composite z-score in assay [18], in assay [19] and in assay [20] were 1.8, -0.207 and -0.281, respectively. Besides, the z-score was 0.999 (inactive) in [8]; 0.611 (inactive) in assay [12]; 0.174 (inactive) in assay [13]; 0.247 (inactive) in assay [14]; 0.682 (inactive) in assay [16].

In the case of `CC(C)=CCCC(C)=CCON=C1C[C@@H](O)[C@@H](O)[C@@H]2[C@@H]3C(=O)N(Cc4ccccc4)C(=O)[C@@H]3CC[C@@H]12`, the composite z-score in assay [1] was -0.249; in [2], 0.585; in assay [3] it was -0.0548; in assay [4], 0.649; in assay [5] it was 0.194; in assay [6], 0.34. The composite z-score in [7] is 1.05; in assay [9] it was 0.172; in [10], 0.204; in assay [11], 1.09; in [15] it was -0.859; in [17] it was -0.114. The composite z-score in [18] was 1.33; in assay [19], 0.637; in [20] it was 0.012. Further, the z-score was 0.365 (inactive) in [8]; 0.432 (inactive) in [12]; -0.114 (inactive) in assay [13]; -0.535 (inactive) in assay [14]; 0.326 (inactive) in assay [16].

For the origin of these results see PubChem BioAssay.
